Results from PubChem BioAssay AID1745853 (National Center for Advancing Translational Sciences (NCATS), 2022).
Among all 25,000 compounds or so, about 970 (3.9%) were called active. Roughly 8% stayed inconclusive and do not appear here. No rule for the calls is given here. For the sample, actives were picked, then their nearest neighbours and some compounds at random.

Assays:
Experiment in all cases: Primary Screen for Target Class Profiling of Small Molecule Inhibitors of Methyltransferases
[1] = biological target: Catechol O-methyltransferase (Homo sapiens) (UniProt P21964); settings: purified enzyme, MTase-Glo SAH luminescence; activity change, negative = inhibition: at 40 µM, stronger effect = lower value; outcome: 40 uM
Chain of Catechol O-methyltransferase (Homo sapiens) (P21964 whole entry, looked up): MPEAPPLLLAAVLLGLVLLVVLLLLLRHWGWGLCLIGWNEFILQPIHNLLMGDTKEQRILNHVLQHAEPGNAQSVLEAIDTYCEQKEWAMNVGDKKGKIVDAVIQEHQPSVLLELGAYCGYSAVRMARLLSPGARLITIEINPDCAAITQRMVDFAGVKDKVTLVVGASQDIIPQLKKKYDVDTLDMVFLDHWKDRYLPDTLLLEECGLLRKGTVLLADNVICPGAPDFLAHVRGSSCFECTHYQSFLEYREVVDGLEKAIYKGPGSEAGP
From the text: (§1) PI: Matthew D. Hall Ph.D. and Quinlin M. Hanson Ph.D.
(§2) National Center for Advancing Translational Sciences (NCATS)
(§3) National Institute of Health (NIH), Rockville, MD
(§4) Target class profiling (TCP) is a chemical biology approach amenable to investigating understudied biological targets. TCP is achieved by developing a generalizable assay platform and applying it to screen a curated set of compound libraries against representative members of a target class. Small molecule methyltransferases (SMMTase) are a subclass of methyltransferase that act on metabolites to modulate signaling pathways, metabolize xenobiotics, or balance the available methyl pool. We screened four curated libraries totaling 27,574 unique compounds against the SMMTases nicotinamide N-methyltransferase (NNMT), phenylethanolamine N-methyltransferase (PNMT), histamine N-methyltransferase (HNMT), glycine N-methyltransferase (GNMT), catechol O-methyltransferase (COMT), and guanidinoacetate N-methyltransferase (GAMT). The data generated by this TCP can be leveraged for informed tool molecule development. For example, in the associated publication we identified a chemotype of HNMT-selective inhibitors. Additionally, we identified a putative SMMTase-selective inhibitor with potential as a tool molecule for studying broader methyltransferase biology.
(§5) High-through put screening assays were developed at the National Center for Advancing Translational Science (NCATS) for the enzymes NNMT, PNMT, HNMT, GNMT, COMT, and GAMT. Enzymatic activity was measured as a function of SAM cofactor conversion using the MTase Glo kit (Promega) for all enzymes. All assays were performed in 1536-well format with substrates and SAM concentrations at KM values. Enzyme concentration and assay timing were optimized for 10-20% SAM conversion. Initial screening of 27,574 compounds was done as single-point assays using the highest compound concentration (40 uM). […] These compounds were replated in 11-point dose response and assayed against NNMT, PNMT, HNMT, GNMT, COMT, GAMT, and a counter-assay. The IC50 and efficacy (maximal response) values were determined for each dose-response curve. These values are also accounted for in the area under the curve (AUC) values.
(§6) PROTOCOL TABLE (as described by Inglese J, Shamu CE and Guy RK. 2007)
(§7) SEQUENCE No. (e.g., 1, 2, 3, etc.); […] (e.g., Cells, Incubation, Reagent, etc.); VALUE; DESCRIPTION.
(§8) 1; Reagent; 2 uL; SMMTase Enzyme (2x) in reaction buffer, columns 1- 48.
(§9) 2; Reagent; 1 uL; SAM (4x) in reaction buffer, columns 1-48.
(§10) 3; Controls; 23 nL; DMSO in column 4; sinefungin in DMSO (0 uM - 40 uM) in 7-point 1:2 dilution series (n = 2) in column 2.
(§11) 4; Compounds; 23 nL; Columns 5-48.
(§12) 5; Reagent; 1 uL; Substrate (4x) in reaction buffer, columns 2-48.
(§13) 6; Time; 20-30 min; Incubation.
(§14) 7; Reagent; 1 uL; MTase-Glo reagent (5X), columns 1-48.
(§15) 8; Time; 30 min; Incubation.
(§16) 9; Reagent; 5 uL; MTase-Glo Detection reagent, columns 1-48.
(§17) 10; Time; 30 min; Incubation, luminescence evolution.
(§18) 11; Detection; Luminescence; ViewLux uHTS Microplate Imager (PerkinElmer).
(§19) NOTES (numbers refer to Sequence numbers above)
(§20) 1, 2, 5. White Medium Binding Greiner 1536-well plates (Cat #789175-F, Greiner Bio-One, Monroe, NC); Reaction buffer: 50 mM Tris, pH 8.0, 3 mM MgCl2, 1 mM EDTA, 50 mM NaCl, 1 mM DTT, and 0.1 mg/mL BSA. Evaporation was prevented by covering assay plates with metal lids containing holes to allow gas diffusion.
(§21) 1. Six SMMTase were profiled: HNMT, GNMT, PNMT, COMT, NNMT, GAMT
(§22) 5. The corresponding substrate was used for each enzyme: HNMT - 5.3 uM Histamine; GNMT - >500 uM Glycine; PNMT - 16.2 uM Norephinephrine; COMT - 13.7 uM Norephinephrine; NNMT - 3.8 uM Nicotinamide; GAMT - 2.5 uM Guanidinoacetate.6, 8, 10. Room temperature
(§23) 6. Final reaction conditions: 10 nM COMT, 5 uM SAM, 15 uM norepinephrine, 50 mM Tris, pH 8.0, 3 mM MgCl2, 1 mM EDTA, 50 mM NaCl, 1 mM DTT, and 0.1 mg/mL BSA; refer to tables 2 and S1 for specific timing.
8. […]

[2] = biological target: Glycine N-methyltransferase (Homo sapiens) (UniProt Q14749); settings: purified enzyme, MTase-Glo SAH luminescence; measured here: GNMT inhibition; at 40 µM; stronger effect = lower value
Chain of Glycine N-methyltransferase (Homo sapiens) (Q14749 whole entry, looked up): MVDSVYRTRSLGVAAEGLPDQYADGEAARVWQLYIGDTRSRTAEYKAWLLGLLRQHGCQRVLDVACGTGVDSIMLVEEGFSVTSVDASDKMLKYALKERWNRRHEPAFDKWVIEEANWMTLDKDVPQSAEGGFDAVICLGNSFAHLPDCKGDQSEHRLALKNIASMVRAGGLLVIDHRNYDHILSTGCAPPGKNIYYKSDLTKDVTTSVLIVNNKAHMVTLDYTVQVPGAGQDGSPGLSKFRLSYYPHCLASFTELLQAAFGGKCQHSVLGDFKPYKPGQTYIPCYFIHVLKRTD
From the text: as §1, §2, §3, §4, §5, §6, §7, §8, §9, §10, §11, §12, §13, §14, §15, §16, §17, §18, §19, §20, §21, §22, §23
8. […]

[3] = biological target: Guanidinoacetate N-methyltransferase (Homo sapiens) (UniProt Q14353); settings: purified enzyme, MTase-Glo SAH luminescence; measured here: GAMT inhibition; at 40 µM; stronger effect = lower value
From the text: as §1, §2, §3, §4, §5, §6, §7, §8, §9, §10, §11, §12, §13, §14, §15, §16, §17, §18, §19, §20, §21, §22, §23
8. […]

[4] = biological target: Histamine N-methyltransferase (Homo sapiens) (UniProt P50135); settings: purified enzyme, MTase-Glo SAH luminescence; measured here: HNMT inhibition; at 40 µM; stronger effect = lower value
Chain of Histamine N-methyltransferase (Homo sapiens) (P50135 whole entry, looked up): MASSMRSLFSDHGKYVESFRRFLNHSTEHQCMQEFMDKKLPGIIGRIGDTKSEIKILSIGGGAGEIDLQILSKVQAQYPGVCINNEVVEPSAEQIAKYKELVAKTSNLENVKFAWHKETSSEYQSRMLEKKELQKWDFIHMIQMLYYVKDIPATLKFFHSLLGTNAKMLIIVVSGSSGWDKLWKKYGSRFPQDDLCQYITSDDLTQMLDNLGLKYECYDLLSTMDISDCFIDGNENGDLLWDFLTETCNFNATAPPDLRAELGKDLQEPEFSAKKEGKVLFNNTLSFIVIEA
From the text: as §1, §2, §3, §4, §5, §6, §7, §8, §9, §10, §11, §12, §13, §14, §15, §16, §17, §18, §19, §20, §21, §22, §23
8. […]

[5] = biological target: Nicotinamide N-methyltransferase (Homo sapiens) (UniProt P40261); settings: purified enzyme, MTase-Glo SAH luminescence; measured here: NNMT inhibition; at 40 µM; stronger effect = lower value
Chain of Nicotinamide N-methyltransferase (Homo sapiens) (P40261 whole entry, looked up): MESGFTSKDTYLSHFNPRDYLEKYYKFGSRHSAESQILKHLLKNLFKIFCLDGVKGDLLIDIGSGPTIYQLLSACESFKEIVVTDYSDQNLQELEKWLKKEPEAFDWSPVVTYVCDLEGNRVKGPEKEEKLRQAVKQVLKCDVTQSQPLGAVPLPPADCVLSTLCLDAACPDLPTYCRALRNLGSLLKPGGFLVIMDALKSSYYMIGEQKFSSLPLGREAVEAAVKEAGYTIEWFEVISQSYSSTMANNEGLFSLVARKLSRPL
From the text: as §1, §2, §3, §4, §5, §6, §7, §8, §9, §10, §11, §12, §13, §14, §15, §16, §17, §18, §19, §20, §21, §22, §23
8. […]

[6] = biological target: Phenylethanolamine N-methyltransferase (Homo sapiens) (UniProt P11086); settings: purified enzyme, MTase-Glo SAH luminescence; measured here: PNMT inhibition; at 40 µM; stronger effect = lower value
Chain of Phenylethanolamine N-methyltransferase (Homo sapiens) (P11086 whole entry, looked up): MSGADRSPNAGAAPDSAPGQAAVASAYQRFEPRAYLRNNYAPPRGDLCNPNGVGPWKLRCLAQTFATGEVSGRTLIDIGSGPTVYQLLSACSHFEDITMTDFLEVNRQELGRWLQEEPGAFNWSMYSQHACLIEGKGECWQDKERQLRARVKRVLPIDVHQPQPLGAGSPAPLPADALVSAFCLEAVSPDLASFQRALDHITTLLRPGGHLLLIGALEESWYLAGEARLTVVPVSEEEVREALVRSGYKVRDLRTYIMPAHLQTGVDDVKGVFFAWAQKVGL
From the text: as §1, §2, §3, §4, §5, §6, §7, §8, §9, §10, §11, §12, §13, §14, §15, §16, §17, §18, §19, §20, §21, §22, §23
8. […]
% is scaled to controls: 0 for no effect and ±100 for the full control effect.

SMILES	activity change, negative = inhibition [1]	activity change, negative = inhibition [2]	activity change, negative = inhibition [3]	activity change, negative = inhibition [4]	activity change, negative = inhibition [5]	activity change, negative = inhibition [6]
CC1CC(O)/C=C/C(O)/C=C\C(=O)O1 (centres undefined)	-1.4% (inactive)	0.769%	10.1%	9.33%	-2.16%	5.9%
CCCn1c(=O)c2ccc(C(=O)NC3CCCC3)cc2n2c(=O)n(Cc3ccc(F)cc3Cl)nc12	-1.77% (inactive)	-1.81%	-0.898%	5.95%	-5.65%	-1.78%
COc1ccc(CN2C(=O)c3cc4sccc4n3CC2(C)C(=O)NC2CCCCC2)cc1 (centres undefined)	-1.71% (inactive)	-4.01%	4.64%	0.743%	0.231%	-2.93%
Cc1ccc(Cn2c(=O)c3ccccc3n3c(CCC(=O)NCc4ccc5c(c4)OCO5)nnc23)cc1	-5.97% (inactive)	-13.5%	2.22%	-2.65%	-2.38%	-7.16%
CC1CCC(Nc2nc3c(-c4cccc(F)c4)nnn3c3ccccc23)CC1 (centres undefined)	-4.07% (inactive)	0.278%	0%	-0.849%	-6.58%	-5.44%
CCCn1c(=O)c2ccc(C(=O)NC(C)CC)cc2n2c(=O)n(CC(=O)Nc3cc(C)cc(C)c3)nc12 (centres undefined)	4.21% (inactive)	2.22%	5.41%	6.27%	0.889%	3.91%
Cc1cc(C)c(S(=O)(=O)NCCc2nc(-c3ccc(Cl)cc3)n[nH]2)cc1C	-7.11% (inactive)	0.532%	3.01%	-1.1%	-4.42%	-1.52%
CC(=O)c1ccc2c(c1)[C@H](NC(=O)c1ccc(F)c(Cl)c1)[C@H](O)C(C)(C)O2	-7.4% (inactive)	-1.85%	-7.24%	-2.99%	-18.7%	-13.1%
CCC1CCCCN1C(=O)Cn1c(=O)oc2cc(S(=O)(=O)N3CCCC3)ccc21 (centres undefined)	1.3% (inactive)	-2.17%	1.65%	-2.01%	0.211%	-0.075%
CCOc1ccc(CN2C(=O)c3cc(C(C)(C)C)nn3CC2(C)C(=O)NC2CCCCCC2)cc1 (centres undefined)	-0.389% (inactive)	-3.62%	4.61%	-1.08%	-2.24%	-3.09%
CC(C)CCn1c(=O)c2ccc(C(=O)NC(C)C)cc2n2c(=O)n(CC(=O)Nc3ccccc3)nc12	3.2% (inactive)	2.47%	0%	-0.014%	2.58%	3.82%
FC(F)(F)c1cccc(C2=NOC3(CCCN(CC4CCCCC4)C3)C2)c1 (centres undefined)	-1.26% (inactive)	-2.05%	2.98%	1.38%	-6.62%	6.26%
CC(=O)N(C1CCOCC1)C1CCN(S(=O)(=O)c2ccc3c(c2)OCCO3)CC1	14.5% (inactive)	6.17%	0%	15.9%	5.83%	10%
CCOc1ccccc1CN1CCC(Cc2nc(-c3cccnc3)n[nH]2)C1 (centres undefined)	-5.67% (active)	-4.21%	-1.54%	-56.9%	-49.4%	-12.9%
